Among the data in PubChem BioAssay AID651717 (Broad Institute, 2012) are max activity values, retold here.

Hit rate of the full screen: of about 1,200 compounds, about 950 (79%) were called active. So high a share suggests a set chosen from earlier hits. A selection follows. Entries with a potency or affinity are not part of this list. Values without a mark were called inactive.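 The calls were made as follows: active = signal rises and fitted curve reaches 40% activity at or below the top valid tested dose, in every replicate test; inconclusive = replicate tests give mixed calls; inactive = the rest, including activity in the opposite direction.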

The test is described as follows: Bmi1-luciferase reporter activators in mESC, dose response, esBAF inhibitor project, mouse embryonic stem cells, cherry-pick (AID 651717).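 Also: luciferase knocked into Bmi1 locus with EF-1a renilla as cell number control; rising ratio signals esBAF inhibition which derepresses Bmi1.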 To be noted: firefly/renilla ratio, 24 h, active compounds read high; at 35 µM unless noted. For orientation: A reporter such as luciferase makes a cellular process visible.
On to `C[C@@H]1CN([C@H](C)CO)C(=O)c2c(c3ccccc3n2C)-c2ccccc2CO[C@H]1CN(C)C(=O)Nc1ccc2c(c1)OCO2`, for which the max activity was -14.5%. With `CC(C)c1ccc(NC(=O)c2ccccc2NC(=O)C2CCCCC2C(=O)O)cc1` (stereo unspecified), the max activity was 41%. Take `Cc1cccc(NC2SC(=O)N(c3ccccc3)C2=O)c1` (stereo unspecified): the max activity was 37.5%. With `O=C(/C=C/NNC(=O)c1ccccc1O)c1ccccc1`, the max activity was 4.98% [at 4.2 µM]. For `CCn1c(CCNC(=O)c2cccs2)nnc1SCC(=O)Nc1nc(-c2ccccc2)cs1`, the max activity was 32.7%. With `C[C@@H]1CCCCO[C@@H](CN(C)C(=O)Nc2ccccc2)[C@@H](C)CN([C@@H](C)CO)C(=O)c2cc(NC(=O)Nc3ccc4c(c3)OCO4)ccc2O1` the figure was 13.1% [at 16 µM]. Turning to `C[C@@H]1CCCCO[C@@H](CN(C)C(=O)Nc2cccc3ccccc23)[C@H](C)CN([C@H](C)CO)C(=O)c2cc(NC(=O)Cc3ccccc3)ccc2O1`, the max activity was -4.4% [at 2.1 µM].

As for `Brc1ccc(N=C/C=C/C=C/Nc2ccc(Br)cc2)cc1`, the max activity was 9.66% [at 4.2 µM]. Take `C[C@H](CO)N1C[C@H](C)[C@@H](CN(C)S(=O)(=O)c2cccs2)Oc2c(NC(=O)Nc3ccc4c(c3)OCO4)cccc2C1=O`: the max activity is -24.2%. Consider `COc1cccc(-c2cnc(C(O)c3ccc(F)cc3)[nH]2)c1` (stereo unspecified), for which the max activity was 32% [at 8 µM]. As for `CCc1ccc(C(O)c2ncc(-c3cccc(F)c3)[nH]2)cc1` (stereo unspecified), the max activity was -31.3%. Next, `OC(c1ccccc1)c1ncc(-c2ccccc2F)[nH]1` (stereo unspecified): -21.5%.

With `Cc1ccc(S(=O)(=O)N2CCOCC2)cc1C(=O)Nc1ccc(-c2cn3ccsc3n2)cc1`, the max activity is -8.19%. Consider `CC(C)c1ccc(Nc2ncc3c(n2)CCN(C(=O)Nc2ccc(F)c(Cl)c2)C3)cc1`, for which the max activity is 20.6%.

In the case of `N#Cc1cccc(NC(=O)c2cc(C3CCCCN3S(=O)(=O)c3cccc4cccnc34)on2)c1` (stereo unspecified), the max activity was -16.3%. In the case of `O=C(Nc1ccc(F)c(Cl)c1)c1cc(C2CCCN(S(=O)(=O)c3cccc4cccnc34)C2)on1` (stereo unspecified), the max activity was 29.2% [at 16 µM].

As to `COC(=O)c1ccc(-c2ccc(OC)c([C@H]3[C@H]4C=CC[C@@H](C)[C@@H]4C(=O)N3Cc3ccccc3)c2)cc1`, the max activity was -14.1%. With `O=C1C2C(c3cccc(/C=C/c4ccccc4)c3)CC=CC2C(c2ccc3ccccc3c2)N1Cc1ccccc1` (stereo unspecified) the figure was 17.2%; with `CN(C)C(=O)CCc1ccc2c3c([nH]c2c1)[C@]1(CCc2ccccc2)[C@@H](C(=O)N2CCCCC2)C[C@H](CC(=O)NCCC2=CCCCC2)C(=O)N1CC3`, -35% [at 8 µM].

Turning to `C[C@H](CO)N1C[C@H](C)[C@@H](CN(C)C(=O)Nc2ccc3c(c2)OCO3)Oc2ncc(C#CC3(O)CCCC3)cc2C1=O`, the max activity was -4.31% [at 16 µM]. Next, `C[C@H](CO)N1C[C@H](C)[C@H](CN(C)C(=O)Nc2ccc3c(c2)OCO3)Oc2c(NS(=O)(=O)c3ccccc3)cccc2C1=O`: -12.7%; `C[C@@H]1CCCCO[C@H](CN(C)S(=O)(=O)c2cn(C)cn2)[C@@H](C)CN([C@@H](C)CO)C(=O)c2cc(NC(=O)Nc3ccc4c(c3)OCO4)ccc2O1`: -8.77% [at 8 µM]; `C[C@H](CO)N1C[C@H](C)[C@@H](CN(C)S(=O)(=O)c2cn(C)cn2)Oc2c(NC(=O)Nc3ccc4c(c3)OCO4)cccc2C1=O`: -22.8%. With `Cc1ccc(S(=O)(=O)N[C@H]2CC[C@@H](CCNC(=O)Nc3ccc(Cl)cc3)O[C@H]2CO)cc1` the figure was -11.4%; with `O=C(NCC[C@H]1CC[C@H](NC(=O)Nc2cc(F)ccc2F)[C@H](CO)O1)Nc1ccc(Cl)cc1`, 31.4%; with `C[C@H]1CN([C@@H](C)CO)C(=O)c2c(c3ccccc3n2C)-c2ccccc2CO[C@H]1CN(C)C(=O)Nc1ccc2c(c1)OCO2`, -25.1%.

For `Cc1noc(C)c1NC(=O)N(C)C[C@@H]1Oc2ncc(C#CC3CC3)cc2C(=O)N([C@@H](C)CO)C[C@H]1C`, the max activity was 9.7% [at 8 µM]. Consider `O=C(Cc1ccc(Cl)cc1)NC1CCCCCC1`, for which the max activity was 37.5%. Next, `CC(C)NC(=O)N(C)C[C@@H]1OCCCC[C@H](C)Oc2ccc(NC(=O)Nc3ccc4c(c3)OCO4)cc2C(=O)N([C@H](C)CO)C[C@@H]1C`: 11.4% [at 0.5 µM]; `CS(=O)(=O)Nc1ccc(C2=NN(S(C)(=O)=O)C(c3cccs3)C2)cc1` (stereo unspecified): 36.3% [at 16 µM]. Next, `COc1ccc(S(=O)(=O)N2Cc3ccccc3CC2C(=O)Nc2ccc3c(c2)OCO3)cc1` (stereo unspecified): 17% [at 4.2 µM]; `Cc1nc2cc(C(=O)O)ccc2s1`: 22% [at 16 µM].

In the case of `CN(C(=O)c1cc2c(s1)-c1ccccc1S(=O)(=O)C2)c1ccccc1`, the max activity is 29.1%. With `N=C1/C(=C/c2ccc(OCc3ccccc3)cc2)C(=O)N=C2SC(CC(=O)N3CCOCC3)=NN12` the figure was 23.9%; with `Cc1ccc(COc2ccccc2C(=S)N2CCCC2)cc1`, 28.7%. As to `C[C@H]1CN([C@@H](C)CO)C(=O)c2cccc(NC(=O)Nc3ccc(C(F)(F)F)cc3)c2O[C@@H]1CN(C)C`, the max activity is 14.9% [at 8 µM]. For the compound `C[C@H](CO)N1C[C@H](C)[C@H](CN(C)C(=O)Nc2ccc3c(c2)OCO3)OCc2ccccc2-c2c(n(C)c3ccccc23)C1=O`, the max activity is -46.6%. With `C[C@H](CO)N1C[C@H](C)[C@@H](CN(C)Cc2ccc(-c3ccccc3)cc2)Oc2ccc(NC(=O)CCCCCC(=O)Nc3ccccc3N)cc2CC1=O` the figure was 16.8% [at 16 µM]; with `CCCNC(=O)Nc1ccc2c(c1)OC[C@@H](C)N(Cc1ccc(-c3ccccn3)cc1)C[C@@H](C)[C@H](OC)CN(C)C2=O`, -20.1%. Next, `CO[C@@H]1CN(C)C(=O)c2ccc(NC(=O)c3nc4ccccc4s3)cc2OC[C@@H](C)N(Cc2cncnc2)C[C@H]1C`: 21% [at 16 µM]; `C[C@@H]1CN([C@@H](C)CO)C(=O)c2cc(NC(=O)Cc3cn(C)c4ccccc34)ccc2O[C@H]1CN(C)C(=O)Nc1ccc2c(c1)OCO2`: 9.93% [at 8 µM]; `CO[C@@H]1CN(C)C(=O)c2ccc(NC(=O)c3nc4ccccc4s3)cc2OC[C@@H](C)N(Cc2ccncc2)C[C@H]1C`: 38.8%. Turning to `CO[C@@H]1CN(C)C(=O)c2ccc(NC(=O)c3nc4ccccc4s3)cc2OC[C@@H](C)N(Cc2cccnc2)C[C@H]1C`, the max activity was 18.5%. With `COc1cccc(C(=O)Nc2ccc3c(c2)OC[C@@H](C)N(CCc2ccccc2)C[C@@H](C)[C@H](OC)CN(C)C3=O)c1` the figure was 9.35% [at 1 µM]. Take `CC(C)(C)C(=O)[C@H]1[C@H](c2ccccc2)[C@@]2(N=C(c3ccccc3)OC2=O)C2c3ccccc3C=NN21` (stereo partly specified): the max activity is 19% [at 16 µM]. Take `CC1CCCN(C(=O)c2ccc(Cl)c(S(=O)(=O)N3CCCCCC3)c2)C1` (stereo unspecified): the max activity was 6.03% [at 4.2 µM]. On to `O=C(NCCc1ccc(F)cc1)c1cccc(NC(=O)c2ccccc2)c1`, for which the max activity was 21.2%.

Turning to `O=C(CNc1ccccc1F)Nc1cccc2ccccc12`, the max activity is -8.82%.

As to `C[C@H]1CCCCO[C@H](CN(C)S(=O)(=O)c2cn(C)cn2)[C@@H](C)CN([C@@H](C)CO)C(=O)c2cc(NC(=O)Nc3ccc4c(c3)OCO4)ccc2O1`, the max activity was -6.42% [at 0.5 µM]. Take `O=C(c1cc(COc2ccc(F)cc2F)on1)N1CC2C[C@@H]3CC1C[C@H](C2)C3`: the max activity was 35.9% [at 16 µM].

Turning to `C[C@@H]1CN([C@H](C)CO)C(=O)c2cc(NC(=O)Nc3ccc4c(c3)OCO4)ccc2O[C@@H](C)CCCCO[C@@H]1CN(C)S(=O)(=O)c1cn(C)cn1`, the max activity was -6.88% [at 1 µM].
